# Sampled rows, rich in hits. Any-hit rate of the full collection: about 17%.
# TDP1 cell CPT – DT40-hTDP1 cell growth loss with CPT; 12% of 420,000 active; Potency, µM (titrated, usually from 46.2 µM), without a hit: at the top dose activity change, negative = growth inhibition, actives largely listed as inhibitors; AID 686979; chicken DT40 Tdp1-/-;hTDP1 cells + 20 nM CPT, ATP luminescence, 48 h; further: on the % scale 0 is the no-effect control and ±100 the full control effect; nearly all actives have a fitted effect of over 55% in size
#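 Chicken DT40 Tdp1-/- cells stably complemented with human TDP1 were seeded at 400 cells/well in medium containing 20 nM camptothecin, exposed to pin-transferred compounds, and grown at 37 °C for at least 48 hr. Viability was read as ATP luminescence.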
# TDP1 cell noCPT – qHTS for Inhibitors of human tyrosyl-DNA phosphodiesterase 1 (TDP1): qHTS in cells in absence of CPT. DT40 Tdp1-/- hTDP1 cells, no CPT, ATP luminescence, 48 h. Potency, µM (series often up to 46.2 µM), inactives show at the highest dose activity change, negative = growth inhibition, actives largely listed as inhibitors. 15% of 420,000 active; further: on the % scale 0 is the no-effect control and ±100 the full control effect; nearly all actives have a fitted effect of over 55% in size
#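 No-CPT arm: Tdp1-/-;hTDP1 DT40 cells (400/well) plus compounds, incubated ≥48 hr at 37 °C. Readout CellTiter-Glo luminescence.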
# ClpP mod – qHTS Assay for Activators of ClpP. ATP-dependent Clp protease proteolytic subunit (Bacillus subtilis (strain 168)), P80244. Potency, µM (highest dose often 57.5 µM), for the others: at the top dose activity change, negative = active. purified B. subtilis ClpP, FRET peptide cleavage, 20 min. 1.9% of 340,000 active; active means well fitted falling curve with a large enough effect; inconclusive means small, poorly fitted or top-dose-only effect; inactive means no such curve, though single readings can be large or run the other way; further: the source files actives as falling curves though it sought activators and does not explain the sign; nearly all actives have a fitted effect of over 65% in size
#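 ClpP 10 microg/mL final, pH 8 Tris/KCl buffer with BSA, glycerol, Tween-20; compound pinned in; FRET-FV substrate; RT 20 min; Ex320/Em430; ΔFRET vs ADEP 5.8 microM, DMSO, no enzyme.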
# TDP1 block – TDP1 (human) enzyme inhibition | recombinant TDP1, AlphaScreen DNA substrate cleavage | AID 485290 | Potency, µM (doses to about 130 µM), inactives show top-dose activity change, negative = inhibition, actives largely listed as inhibitors | 0.28% of 350,000 active; further: on the % scale 0 is the no-effect control and ±100 the full control effect; nearly all actives have a fitted effect of over 40% in size
# Target sequence (Q9NUW8 whole entry, looked up): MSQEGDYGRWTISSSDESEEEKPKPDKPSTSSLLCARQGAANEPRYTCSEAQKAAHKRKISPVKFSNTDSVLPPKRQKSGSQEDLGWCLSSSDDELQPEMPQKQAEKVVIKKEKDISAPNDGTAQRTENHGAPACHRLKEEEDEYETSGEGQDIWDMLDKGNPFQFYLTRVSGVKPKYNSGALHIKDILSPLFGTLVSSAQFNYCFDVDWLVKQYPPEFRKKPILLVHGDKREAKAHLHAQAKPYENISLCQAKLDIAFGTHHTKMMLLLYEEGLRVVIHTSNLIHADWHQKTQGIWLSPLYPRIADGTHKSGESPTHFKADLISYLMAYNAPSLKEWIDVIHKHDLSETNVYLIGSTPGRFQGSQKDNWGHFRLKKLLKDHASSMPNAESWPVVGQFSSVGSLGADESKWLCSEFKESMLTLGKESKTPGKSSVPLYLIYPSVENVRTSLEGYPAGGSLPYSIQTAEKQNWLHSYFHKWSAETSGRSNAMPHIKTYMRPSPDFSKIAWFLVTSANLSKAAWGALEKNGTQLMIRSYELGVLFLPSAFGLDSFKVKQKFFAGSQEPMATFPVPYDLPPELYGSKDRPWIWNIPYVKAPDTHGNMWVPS
#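 E. coli-derived human Tdp1, 1 nM final. Cpd preinc 15 min RT; substrate 15 nM final, 5 min RT; AS bead mix 10 ug/ml final, 10 min RT. Signal loss = tyrosine-FITC cleavage. No-enzyme wells = max signal.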
# * hit, by the source's call; ? = inconclusive; nt = no result shown; [ ] = another dose, or the depositor's remark. Unless noted, the call rests on the fitted dose curve; in most records, active means well fitted curve in the direction sought with a large enough effect; inconclusive means small, poorly fitted or top-dose-only effect, or another doubt; inactive means no such curve, though single readings can be large; an effect the other way counts as inactive or inconclusive. Potency means the concentration at half of the fitted maximal effect.
SMILES,TDP1 cell CPT,TDP1 cell noCPT,ClpP mod,TDP1 block
O=C(NCCN1CCOCC1)C(=O)NCC1OCCCN1S(=O)(=O)c1cc(F)ccc1F (centres undefined),-13.7%,21.1%,1.6%,3.6%
CC(C)(C)c1ccc(O)c(N=Cc2cc(Br)ccc2O)c1,?,25.9µM*,-0.5%,-5.1%
COc1cc(-c2[nH]ncc2CN2CCN(c3cccc(C)n3)CC2)cc(OC)c1OC,?,?,-14.0%,1.2%
COc1ccc(Nc2nc(N)c3cc(OC)c(OC)cc3n2)cc1,?,18.4µM*,-17.6%,-2.1%[12.3 µM]
O=C(CSc1nnc(-c2cc(-c3cccs3)nc3ccccc23)o1)NC1CCCCC1,?,?,?,0.5%
COC(=O)c1sc2cccc(F)c2c1S(=O)(=O)N1CCN(c2ccc(F)cc2)CC1,?,?,-0.8%,9.7%
CC(C)N1C/C(=C/c2cccnc2)C(=O)/C(=C/c2cccnc2)C1,1.64µM*,1.64µM*,-2.3%,0.0%
CCCCNC(=O)C1C(c2ccccc2)=Nc2ccccc2N1C(=O)c1ccc2c(c1)OCO2 (centres undefined),?,?,-17.5%,nt
CCOc1ccc(N(C(C)C(=O)N2CCOCC2)S(C)(=O)=O)cc1 (centres undefined),-2.4%,-17.4%,-1.9%,5.4%
CCOc1ccc(CCN2C(=O)C(=O)N([C@@H](Cc3ccc(O)cc3)CN3CCC[C@H]3CN3C(=O)C(=O)NC[C@@H]3Cc3ccccc3)C[C@@H]2Cc2ccc(O)cc2)cc1,?,?,-2.0%,nt
O=C(Nc1ccc(Nc2ccccc2)cc1)c1ccc(Cl)c([N+](=O)[O-])c1,13µM*,10.3µM*,-0.8%,nt
COc1ccc(OC)c(CNc2ncc(-c3ccc(Cl)cc3)n2C)c1,16.4µM*,16.4µM*,-6.4%,4.5%
O=[N+]([O-])c1cc([N+](=O)[O-])c(Oc2ccccc2F)cc1NN1CCCCC1,?,-24.6%,0.2%,nt
COc1ccc(CN2C[C@@H](CO)O[C@@H](n3cnc4c(NCc5ccc(F)cc5)ncnc43)C2)cc1,?,?,1.1%,nt
CC(=O)c1ccc(N2CCN(C(=O)c3cn(Cc4ccccc4)nc3-c3cccnc3)CC2)c(F)c1,?,23.1µM*,-3.7%,3.8%
CC(=O)Nc1ccccc1-c1nc2ccc(C(=O)N3CCN(c4ccccc4)CC3)cc2[nH]c1=O,-16.7%,-20.9%,-15.9%,0.0%
Cc1cc(Br)ccc1NC(=O)CN(C)C(=O)C1CCN(c2ncnc3sc(C)c(C)c23)CC1,?,20.6µM*,-3.0%,nt
CC(C)C(=O)NC(C)C(c1cccs1)N1CCN(c2ccccc2)CC1 (centres undefined),?,20.6µM*,0.6%,nt
Cc1c(CC(=O)NCc2ccc(F)cc2)c(=O)oc2cc(O)c(Cl)cc12,?,?,4.3%,-4.9%
CN(C)CCNC(=O)COc1ccc(C23CC4CC(CC(C4)C2)C3)cc1,25.9µM*,20.6µM*,nt,2.7%
COc1ccccc1/C=N/Nc1nncc2ccccc12,-4.6%,?,nt,-3.2%
CCCc1nnc(SCc2ccc(OC)cc2)n1N,25.9µM*,18.4µM*,-1.6%,8.7%
CC(=O)Nc1c(Br)cc2c(c1Br)C(=O)c1ccccc1-2,-0.9%,-3.6%,1.8%,nt
CC1(C(=O)NCc2ccccc2Br)CCN1C(=O)C1(c2ccc(Cl)cc2)CC1 (centres undefined),?,?,-1.0%,nt
O=C(NC1CCCCC1)C(c1ccncc1)N(Cc1ccc(F)cc1)C(=O)c1ccccn1 (centres undefined),11.3%,-8.1%,-0.1%,nt
SMILES,TDP1 cell CPT,TDP1 cell noCPT,ClpP mod,TDP1 block
Cc1cc(-c2ccccc2)nc(Oc2cccc(C(F)(F)F)c2)c1S(C)(=O)=O,-17.1%,?,35.5µM*,-6.6%
CCOC(=O)N1CCN(C(=O)C(=O)NNC(=O)COc2ccc(Cl)cc2)CC1,5.1%,-5.2%,nt,0.0%
O=C(COC(=O)c1cc(Cl)ccc1O)Nc1ccc2c(c1)OCCO2,?,?,2.1%,0.6%
CCOC(=O)C1=C[C@@H](C(C)(C)C)N(S(=O)(=O)c2ccc(C)cc2)[C@H]1c1ccc(Cl)c(Cl)c1,16.4µM*,23.1µM*,-3.5%,nt
COc1ccc(NC(=O)c2cc3ccccc3o2)cc1S(=O)(=O)N1CCCCC1,?,?,1.1%,0.9%
COC(=O)c1ccccc1C(=O)N1CCOc2ccc(CN3CCN(c4ccccn4)CC3)cc2C1,1.9%[9.04 µM],-11.3%,nt,nt
CCOc1cc(/C=C2/C(=O)N(c3ccccc3)N=C2C)ccc1OC(=O)c1ccco1,?,?,-2.2%,9.3%
Cc1sc2nc(SCC(=O)NCc3cccs3)[nH]c(=O)c2c1C,-6.4%,-2.4%,-0.2%,2.1%
COc1ccc(CCNC(=O)CCCCn2c(=O)c3ccccc3n(Cc3ccc(F)cc3Cl)c2=O)cc1OC,20.6µM*,6.51µM*,4.6%,3.6%
COc1ccc2nc(N=Nc3ccc(N(C)C)cc3)sc2c1,16.4µM*,?,1.8%,9.6%
Nc1c(S(=O)(=O)c2cccs2)c2nc3ccccc3nc2n1Cc1ccccc1,?,?,35.5µM*,0.0%
COc1ccc(/C=N/NC(=O)CCn2cnc(-c3ccccc3)c2-c2ccccc2)cc1,1.64µM*,0.651µM*,-0.8%,8.2%
CN(C)c1ccc(/C=C/c2nc3ccccc3c(=O)n2CCO)cc1,18.4µM*,16.4µM*,-2.0%,nt
O=C(NCCc1ccccc1)c1coc(=O)c(Br)c1,0.82µM*,0.581µM*,nt,nt
Cc1ccc(S(=O)(=O)N(C)C)cc1-n1c(SCC(=O)Nc2ccc(F)cc2Cl)nc2ccccc2c1=O,20.6µM*,16.4µM*,-10.9%,2.8%
CCN(C(=O)CSc1n[nH]c(-c2ccc(OC)cc2)n1)c1c(N)n(Cc2ccccc2)c(=O)[nH]c1=O,4.4%,3.0%,-3.0%,nt
CC(CC12CC3CC(CC(C3)C1)C2)NCc1ccccc1O (centres undefined),14.6µM*,16.4µM*,-0.3%,nt
O=C1CSC(c2cn(-c3ccccc3)nc2-c2ccc3c(c2)OCCO3)N1CCN1CCOCC1 (centres undefined),?,?,-22.1%,-4.2%
Cc1cccc(C(C)C)c1NC(=O)C1CCCN1S(=O)(=O)c1cccc2nsnc12 (centres undefined),23.1µM*,14.6µM*,-6.7%,1.2%
COc1ccc(CN2CCC(n3cc(C(=O)N4CCCCC4)nn3)CC2)c(OC)c1,2.2%[9.04 µM],-22.8%,nt,nt
CCNc1ncc2nc(-c3cccs3)c(=O)n(Cc3cccc(OC)c3)c2n1,-14.8%,-3.4%,nt,nt
CN(C)c1ccc(/C=C/c2sc3ccccc3[n+]2CCCCI)cc1,0.562µM*,0.708µM*,1.3%,nt
O=C1c2ccccc2C(Nc2ccc(-c3nc4ccccc4[nH]3)cc2)N1Cc1ccco1 (centres undefined),?,18.4µM*,4.3%,3.3%
COc1cc(C2C(C#N)=C(N)Oc3cc(C)oc(=O)c32)cc2c1OCO2 (centres undefined),-17.3%,-16.9%,-3.3%,nt
Cc1ccc(S(=O)(=O)/C=C\C#N)cc1,0.596µM*,0.668µM*,nt,16.7%
